HT1080 IDH1KD tx: kills HT-1080 cells with IDH1 knockdown; HT-1080 IDH1 knockdown viability, ATP luminescence, 48 h; Potency, µM (series often up to 46.1 µM), usual class: cytotoxic; 2% of 360,000 active
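Knockdown cells (IDH1KD HT-1080) received compounds 2 h after plating at 750 cells/well and were kept 48 h at 37 °C in 5% FBS RPMI. A CellTiter-Glo luminescence read gave % activity for curve fitting.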
HT1080NT lethal: kills 2HG-producing HT-1080-NT fibrosarcoma cells. AID 686970. HT-1080-NT fibrosarcoma viability, CellTiter-Glo ATP luminescence, 48 h. 1.6% of 360,000 active. Potency, µM (highest dose often 46.1 µM), actives largely listed as cytotoxic;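 also: NT is the 2HG producing partner of a matched IDH1 knockdown line; nearly all actives have a fitted effect of over 55% in size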
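HT-1080-NT fibrosarcoma cells (2HG-overproducing), 750 cells/well in RPMI with 5% FBS, dosed after 2 h and incubated 48 h at 37C. CellTiter-Glo luminescence normalized to DMSO and no-cell wells; concentration-response curves fitted and classed.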
DT40 TDP1 no CPT: qHTS for Inhibitors of human tyrosyl-DNA phosphodiesterase 1 (TDP1): qHTS in cells in absence of CPT | Potency, µM (titrated, usually from 46.2 µM), most hits filed as inhibitors | DT40 Tdp1-/- hTDP1 cells, no CPT, ATP luminescence, 48 h | 15% of 420,000 active; also: nearly all actives have a fitted effect of over 55% in size
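Chicken DT40 Tdp1-/- cells stably complemented with human TDP1 were seeded at 400 cells/well with DMSO in place of 20 nM camptothecin. After compound pinning, cells grew at least 48 hr at 37 °C; viability read by CellTiter-Glo luminescence.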
DT40 TDP1 CPT: DT40-hTDP1 cell growth loss with CPT; chicken DT40 Tdp1-/-;hTDP1 cells + 20 nM CPT, ATP luminescence, 48 h; 12% of 420,000 active; Potency, µM (series often up to 46.2 µM), most hits filed as inhibitors; also: nearly all actives have a fitted effect of over 55% in size
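Chicken DT40 Tdp1-/- cells stably complemented with human TDP1 were seeded at 400 cells/well in medium containing 20 nM camptothecin, exposed to pin-transferred compounds, and grown at 37 °C for at least 48 hr. Viability was read as ATP luminescence.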
ALOX12 inh: ALOX12 (human) lipoxygenase inhibition. 1.1% of 580,000 active. AID 1671190. P18054. Potency, µM (top dose mostly 108 µM), usual class: inhibitors. purified 12hLO, xylenol orange hydroperoxide absorbance
Target sequence (P18054 whole entry, looked up): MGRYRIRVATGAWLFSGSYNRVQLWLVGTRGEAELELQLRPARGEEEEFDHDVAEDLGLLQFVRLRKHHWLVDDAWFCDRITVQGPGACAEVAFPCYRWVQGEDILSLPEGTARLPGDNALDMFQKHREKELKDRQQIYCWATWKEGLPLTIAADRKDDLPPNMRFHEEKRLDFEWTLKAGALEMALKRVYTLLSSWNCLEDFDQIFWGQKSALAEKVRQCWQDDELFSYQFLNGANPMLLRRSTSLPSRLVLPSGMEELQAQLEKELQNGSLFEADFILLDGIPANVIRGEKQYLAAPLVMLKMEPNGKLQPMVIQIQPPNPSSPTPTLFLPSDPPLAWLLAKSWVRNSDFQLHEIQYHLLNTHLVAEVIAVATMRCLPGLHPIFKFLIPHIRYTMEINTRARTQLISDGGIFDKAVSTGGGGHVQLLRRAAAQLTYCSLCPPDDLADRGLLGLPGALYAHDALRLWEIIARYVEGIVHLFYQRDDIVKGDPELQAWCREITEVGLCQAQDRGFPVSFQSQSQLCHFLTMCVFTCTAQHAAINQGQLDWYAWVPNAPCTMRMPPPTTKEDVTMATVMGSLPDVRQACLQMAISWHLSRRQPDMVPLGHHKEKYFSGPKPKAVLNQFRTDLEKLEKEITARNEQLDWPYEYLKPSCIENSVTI
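Hydroperoxide product was detected by ferrous iron/xylenol orange as the 573 to 405 nm absorbance ratio. Arachidonic acid at 40 uM (final) was turned over for 30 min at room temperature by 150 nM human 12hLO, pH 7.0 Hepes buffer, after 15 min compound preincubation.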
IL-1B inflam inh: blocks inflammasome-driven IL-1 beta release | THP-1 LPS/ATP IL-1B secretion, AlphaLISA, 16 h; active compounds read low | activity change, % at 57.5 µM | 4.7% of 360,000 active; in the data active = activity change below about -50%; inconclusive = mostly about -30% to -49%
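THP-1 cells pretreated 1 hr with compounds (up to 57.5 uM final), then stimulated with LPS (250 ng/mL final) plus ATP (1.25 mM final); secreted IL-1B measured by AlphaLISA after 16 hr, decreased signal indicating inhibition.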
Numbers stand for hits; – = inactive; ? = inconclusive; · = not tested or not shown; [ ] = dose if it differs, or a comment. This is one part of a sample in which hits are shown more often than they occur. Unless noted, calls follow the shape of the dose curve; as a rule, active = well fitted curve in the direction sought with a large enough effect; inconclusive = small, poorly fitted or top-dose-only effect, or another doubt; inactive = no such curve, though single readings can be large; an effect the other way counts as inactive or inconclusive.

SMILES | HT1080 IDH1KD tx | HT1080NT lethal | DT40 TDP1 no CPT | DT40 TDP1 CPT | ALOX12 inh | IL-1B inflam inh
COC(=O)Nc1nc(-c2ccccc2)c(C(=O)c2ccccc2)s1 | ? | ? | 0.65µM | 0.82µM | – | –
CC(CC(=O)Nc1cccc(Cl)c1)c1ccccc1 (stereo not drawn) | – | – | ? | ? | ? | -72.1
CCCNC(=O)c1cc(C2CCCCN2C(=O)c2cc(C(C)(C)C)nn2C)on1 (stereo not drawn) | – | – | 18µM | 21µM | – | –
C[C@@H]1CN([C@H](C)CO)C(=O)c2cccc(NC(=O)NC3CCCCC3)c2O[C@@H]1CN(C)C(=O)Nc1ccc(C(F)(F)F)cc1 | ? | ? | ? | 16µM | · | -67
N#Cc1cccc(-c2ccc3ncnc(NCc4ccccc4)c3c2)c1 | · | · | 25.9µM | ? | ? | ·
Cn1nccc1C(=O)NCc1ccc2c(c1)CCN2C(=O)c1ccccc1 | · | · | – | – | – | ·
COC(=O)c1ccc(NC(=S)NCCc2cccc(C)c2)cc1 | – | – | ? | ? | ? | –
O=C(NCCn1cnc2ccccc21)C1CC(=O)N(c2n[nH]c3ccccc23)C1 (stereo not drawn) | · | · | · | · | – | ·
O=C(NCCCn1ccnc1)c1sc2cc([N+](=O)[O-])ccc2c1Cl | – | – | 16µM | 13µM | ? | –
CN1CCN(c2ccccc2NC(=O)c2ccc([N+](=O)[O-])o2)CC1 | – | – | 9.2µM | 7.3µM | · | –
COc1ccc(N=Cc2cc(Cc3ccccc3Cl)cc([N+](=O)[O-])c2O)cc1OC | – | – | 26µM | ? | · | –
O=C(c1ccccc1)N(Cc1cccnc1)Cc1cc2ccccc2[nH]c1=O | · | · | · | · | – | ·
Cc1ccc(S(=O)(=O)N(C)C)cc1-n1c(SCC(=O)N(C)C)nc2ccccc2c1=O | – | – | – | – | – | –
CCOc1ccc(S(=O)(=O)N2C[C@@H](F)C[C@H]2C(=O)N2CCc3ccccc3C2)cc1 | · | · | · | · | – | ·
O=C(C[n+]1cc(-c2ccc(F)cc2)n2c1CCC2)Nc1nc(-c2ccc(F)cc2)cs1 | – | – | ? | ? | – | –
Cc1ccccc1C1C(C#N)=C(N)Oc2c1oc(CO)cc2=O (stereo not drawn) | · | · | · | · | – | ·
CCOc1ccc(/C=N/OCC(=O)NCc2ccco2)cc1 | – | – | 23µM | ? | – | –
O=C(CCCc1nc(-c2ccccc2)no1)Nc1cc(C(F)(F)F)cc(C(F)(F)F)c1 | · | · | 23µM | ? | – | ·
COC(=O)c1ccc(COc2ccccc2/C=C(\C#N)C(=O)Nc2c(C)cc(C)cc2C)cc1 | 18µM | 9.2µM | 10µM | 8.2µM | – | -79
CCOc1cc(C2C(C(=O)c3ccco3)=C(O)C(=O)N2c2cc(C)on2)ccc1O (stereo not drawn) | · | · | · | · | – | ·
CNS(=O)(=O)c1cc(-c2nnc(Nc3ccc(NC(C)=O)cc3)c3ccccc23)ccc1C | – | – | 18µM | 16µM | – | ?
O=C(C1=C[C@H](c2ccc(C(F)(F)F)cc2)C[C@H](OCc2ccc(CO)cc2)O1)N1CCCCCCC1 | ? | ? | ? | ? | · | –
N#Cc1nc(COc2ccc(F)cc2)oc1NCc1ccc(F)cc1 | · | · | · | · | – | ·
N#Cc1ccc(-c2nc3ccc(Cl)cn3c2Cc2ccccc2)cc1 | – | – | ? | 20.6µM | – | –
NS(=O)(=O)c1ccc(O)cc1 | · | · | · | · | – | ·
SMILES | HT1080 IDH1KD tx | HT1080NT lethal | DT40 TDP1 no CPT | DT40 TDP1 CPT | ALOX12 inh | IL-1B inflam inh
COc1ccccc1C(=O)Nc1ccc2nc(N3CCC(C)CC3)cc(C)c2c1 | · | · | 16µM | ? | – | ·
COc1ccc(C(CNC(=O)COc2cc(C)cc(C)c2)N2CCCCC2)cc1 (stereo not drawn) | · | · | ? | 23.1µM | – | ·
CC(C)Cn1c(-c2ccc(S(=O)(=O)N3CCCC3)cc2)csc1=Nc1ccccc1 | · | · | 3.26µM | 5.8µM | ? | ·
COc1ccc(OCC(=O)NC(c2ccccc2)c2cccs2)cc1 (stereo not drawn) | · | · | · | · | – | ·
Cc1ccc(-c2c(C(=O)N3CCN(c4cccc(C)c4C)CC3)oc(=O)c3ccccc23)cc1 | · | · | 20.6µM | ? | – | ·
CC(NC(=O)OCc1ccccc1)c1ccccc1 (stereo not drawn) | – | – | – | – | – | –
Cc1ccc(C(=O)NC(C(=O)N2CCCCC2)C2CCN(C(=O)C(C)C)CC2)cc1 (stereo not drawn) | · | · | · | · | – | ·
O=C(Cc1ccsc1)N1CCN(C(=O)c2nnn3c2COC(c2ccccc2)C3)CC1 (stereo not drawn) | · | · | · | · | – | ·
Cn1ccnc1C(O)c1cccc(OCc2ccccc2)c1 (stereo not drawn) | – | – | – | – | – | –
CCc1c(C)sc2c1CCN(Cc1ccccc1C#N)C2c1ccccc1 (stereo not drawn) | · | · | ? | 9.2µM | – | ·
CS(=O)(=O)N1CC2(CCCCN2CC2CC2)Cc2ccccc21 (stereo not drawn) | · | · | · | · | –[6.33 µM] | ·
COC(=O)c1c(-c2ccc(S(C)(=O)=O)cc2)sc2cc(OC)ccc12 | – | – | 21µM | ? | – | –
O=C(Nc1nnc(SCc2ccc(F)cc2)s1)c1ccccn1 | ? | ? | 5.2µM | 2.6µM | – | –
CCC1CCC(C(=O)Nc2ccc3ccccc3c2)CC1 (stereo not drawn) | · | · | · | · | – | ·
COc1ccc(O)c(/C=N/NC(=S)Nc2cccc(S(=O)(=O)N(C)C)c2)c1 | ? | – | 6.5µM | 6.5µM | ? | -63
Cn1nc(C2CCN(C(=O)c3cc(F)ccc3F)CC2)c2c1CCOC2 | · | · | · | · | – | ·
CCCCOC(=O)c1ccc(NC(=O)COC(=O)CN2C(=O)NC3(CCCC3)C2=O)cc1 | – | – | – | – | – | –
Cc1cccc(OCCNc2nc3c(c(=O)n(C)c(=O)n3C)n2C)c1 | – | – | 16.4µM | 16.4µM | ? | –
COc1ccc(NC(=O)c2c(-c3ccccc3)c(-c3ccccc3)nn(C)c2=O)c(OC)c1 | · | · | ? | 16.4µM | – | ·
COc1nc(C)cc(C)c1S(=O)(=O)c1ccccc1 | – | – | – | – | – | –
CCCc1[nH]n(-c2nc3ccccc3s2)c(=O)c1C=NCCCOC | – | – | – | – | – | ?
N#C/C(=C\c1ccc(OC(=O)c2ccc(Cl)cc2)cc1)C(=O)Nc1ccccc1C(F)(F)F | · | · | · | · | – | ·
Cc1cc(N2CCCCC2)nc2ccc(NC(=O)/C=C/c3ccc(OCCC(C)C)cc3)cc12 | · | · | 18µM | – | – | ·
CC(=O)c1ccc(OCc2cc(C(=O)N3CCCCC3c3cccnc3)no2)cc1 (stereo not drawn) | ? | – | 18µM | 21µM | – | ?
O=C(CSc1nnc(-c2ccccc2F)n1-c1ccccc1)NC(=O)NCc1ccccc1 | · | · | · | · | – | ·
COc1ccc(NC(=O)C2(C)Cc3c(-c4ccc(N(C)C)cc4)ccnc3O2)cc1 (stereo not drawn) | ? | ? | ? | 29µM | – | –
